Screening data: PubChem, several laboratories
Only some compounds are listed: those with a hit (about 2.8% of all), similar ones and a draw of the others.
Shn3 3UTR inh: reduction of Shn3 3'UTR firefly luciferase signal, primary screen, Schnurri-3 inhibitor project, cell-based, Clone20 osteoblasts, set 2; 360,000 tested, 0.52% active; inhibition, % at 12.5 µM; Clone20 osteoblast Shn3 3'UTR firefly luciferase, 24 h;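 active = mean inhibition of at least 75% with every replicate also reaching 75%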
Peg3 prom inh: Peg3 promoter-driven luciferase inhibitors, primary screen, cell-based, HeLa, luciferase luminescence; 360,000 tested, 1.7% active; HeLa PEG-Prom luciferase reporter, overnight; inhibition, % at 20 µM;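 active = inhibition of at least 50% at 20 µM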
MITF TRPM1 inh: inhibitors of MITF-dependent TRPM1 promoter reporter, primary screen, cell-based, SK-MEL-5, single point, luciferase; SK-MEL-5 TRPM1 promoter luciferase, 24 h; AID 488899, 2010; inhibition, % at 12.5 µM; 330,000 tested, 0.83% active;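 active = mean inhibition across replicates of 60% or more, whatever share of single replicates reaches that level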
HIF-2a inh: HIF-2a reporter inhibitors, primary screen, luminescence, 786-0 RCC cells | AID 624352, 2012 | 360,000 tested, 0.72% active | inhibition, % at 18.8 µM | 786-0 RCC cells HIF-2a reporter, luciferase luminescence, overnight;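 active = inhibition of the luminescence signal of 40% or more relative to plate controls, in a single-dose primary screen at 18.75 µM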
EBV LMP1 NFkB: EBV LMP1-driven NF-kappaB luciferase reporter inhibitors, primary screen, cell-based, luminescence, single point. LMP1-induced NF-kappaB luciferase reporter cells. inhibition, % at 12.5 µM. 350,000 tested, 0.69% active; in the data active = inhibition above about 41%
PAX8 inh HTS: inhibitors of PAX8-driven TPO luciferase reporter, primary screen, RMG-I cells, single concentration. SteadyGlo, 24 h. inhibition, % at 12.6 µM. 360,000 tested, 1.2% active;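 active = mean replicate inhibition at least 60% with every replicate also reaching 60%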;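 note: luciferase light reporting Pax8 driven TPO promoter activity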
Numbers stand for hits.

O=C(C[C@H]1C[C@H]2c3cc(NC(=O)c4ccc5c(c4)OCO5)ccc3O[C@H]2[C@H](CO)O1)NCCN1CCCCC1 was read as PAX8 inh HTS inactive.
Oc1ccc(C[C@H]2CNC(=S)N2CC2CCCN2C[C@H](Cc2ccc(O)cc2)N2C[C@H](Cc3ccc(O)cc3)N(CC3CCCCC3)C2=S)cc1 (some centres undefined) was read as Shn3 3UTR inh inactive, Peg3 prom inh inactive, MITF TRPM1 inh inactive, HIF-2a inh inactive, EBV LMP1 NFkB inactive and PAX8 inh HTS 90.8.
Screening O=C(N/N=C/c1ccc(O)cc1O)c1ccncc1 returned Shn3 3UTR inh inactive, Peg3 prom inh inactive, MITF TRPM1 inh inactive, HIF-2a inh inactive, EBV LMP1 NFkB inactive and PAX8 inh HTS inactive.
`CN(C)c1ccc(C=Nc2ccccc2C(N)=O)cc1` gave Shn3 3UTR inh inactive, Peg3 prom inh 63, MITF TRPM1 inh inactive, HIF-2a inh inactive and EBV LMP1 NFkB inactive.
`CC1(C)C(=O)N(c2ccccc2)C1c1ccccc1O` (centres undefined) gave Shn3 3UTR inh inactive, Peg3 prom inh 52.5, MITF TRPM1 inh inactive, HIF-2a inh inactive, EBV LMP1 NFkB inactive and PAX8 inh HTS inactive.
O=C1OCC2=C1C(c1ccc3c(c1)OCO3)c1cc3c(cc1O2)OCO3 (centres undefined) was read as Shn3 3UTR inh inactive, Peg3 prom inh inactive, MITF TRPM1 inh inactive, HIF-2a inh inactive, EBV LMP1 NFkB 59 and PAX8 inh HTS inactive.
O=C(NCc1cccc(Cl)c1)c1cc(COc2ccc3ncccc3c2)on1 was read as Shn3 3UTR inh inconclusive, Peg3 prom inh inactive, MITF TRPM1 inh inactive, HIF-2a inh inactive, EBV LMP1 NFkB inactive and PAX8 inh HTS inactive.
Oc1c(C(c2ccccn2)N2CCC(Cc3ccccc3)CC2)cc(Cl)c2cccnc12 (centres undefined) was read as PAX8 inh HTS 82.8.
Cn1cc([N+](=O)[O-])c(C(=O)Nc2sc3c(c2C#N)CCC3)n1 was read as Shn3 3UTR inh 95, Peg3 prom inh inactive, MITF TRPM1 inh 68, HIF-2a inh inactive, EBV LMP1 NFkB inactive and PAX8 inh HTS inactive.
For CCOC(=O)c1cc(-c2ccccc2)sc1NC(=O)COC(=O)c1cccc(S(N)(=O)=O)c1 the results were Shn3 3UTR inh inactive, Peg3 prom inh 87, MITF TRPM1 inh inactive, HIF-2a inh inactive, EBV LMP1 NFkB inactive and PAX8 inh HTS inactive.
For CCCc1cc(=O)c2c(O)ccc(OC)c2o1 the results were Shn3 3UTR inh inactive, Peg3 prom inh inactive, MITF TRPM1 inh inactive, HIF-2a inh inactive, EBV LMP1 NFkB 55 and PAX8 inh HTS inactive.
`CC(C)(C)OC(=O)CC[C@@H](C(=O)NCCCCCCCCCCC(=O)N1CCN(C(=O)OC(C)(C)C)CC1)n1cc(CCCCCNC(=O)OC(C)(C)C)nn1` gave Shn3 3UTR inh inactive, Peg3 prom inh inactive, MITF TRPM1 inh inactive, HIF-2a inh inactive, EBV LMP1 NFkB inactive and PAX8 inh HTS inactive.
Screening CCCSc1nnc(Sc2nnnn2-c2ccccc2)s1 returned Shn3 3UTR inh inactive, Peg3 prom inh 68, MITF TRPM1 inh inactive, HIF-2a inh inactive and EBV LMP1 NFkB inactive.
c1ccc(-c2oc3ncnc(NCCCN4CCOCC4)c3c2-c2ccccc2)cc1 was read as Shn3 3UTR inh inactive, Peg3 prom inh inactive, MITF TRPM1 inh inactive, HIF-2a inh inactive and EBV LMP1 NFkB inactive.
Screening CCCNC(=O)N[C@H]1CC[C@@H](CCn2cc(-c3cccc(F)c3)nn2)O[C@H]1CO returned PAX8 inh HTS inactive.
Screening COc1ccccc1C#Cc1ccc([C@H]2[C@H](CO)N3CCCCN(C(=O)C4CCCC4)C[C@@H]23)cc1 returned PAX8 inh HTS inactive.
C[C@@H]1CN([C@@H](C)CO)C(=O)Cc2cc(NS(=O)(=O)c3ccc(F)cc3)ccc2O[C@H]1CN(C)Cc1ccc(Cl)c(Cl)c1 was read as PAX8 inh HTS 93.
O=C(O)c1cc(=O)c2c(OCC(O)COc3cccc4oc(C(=O)O)cc(=O)c34)cccc2o1 was read as Shn3 3UTR inh inactive, Peg3 prom inh inactive, MITF TRPM1 inh inactive, HIF-2a inh inactive, EBV LMP1 NFkB 76 and PAX8 inh HTS inactive.
Screening O=C(Nc1ccc(NC(=O)c2cc3ccccc3o2)cc1)c1ccco1 returned Shn3 3UTR inh inactive, Peg3 prom inh 62.7, MITF TRPM1 inh inactive, HIF-2a inh inactive, EBV LMP1 NFkB inactive and PAX8 inh HTS inactive.
Screening C[C@H]1CN([C@@H](C)CO)C(=O)CCCn2cc(nn2)CO[C@@H]1CN(C)Cc1ccc2cccnc2c1 returned PAX8 inh HTS inactive.
CCS(=O)(=O)Nc1ccc2c(c1)C(=O)N(C)C[C@@H](OC)[C@H](C)CN(C(=O)C1CCC1)[C@H](C)CO2 was read as PAX8 inh HTS inactive.
C[C@@H]1CN([C@H](C)CO)C(=O)c2cccc(NC(=O)CCCCCC(=O)Nc3ccccc3N)c2O[C@@H]1CN(C)Cc1ccc(C(F)(F)F)cc1 was read as PAX8 inh HTS inactive.
Screening O=C(N/N=C/c1ccc2ncccc2c1)c1ccco1 returned Shn3 3UTR inh inactive, Peg3 prom inh inactive, MITF TRPM1 inh inactive, HIF-2a inh inactive, EBV LMP1 NFkB 48 and PAX8 inh HTS inactive.
For CC(=O)/C=C/n1c(=S)oc2ccccc21 the results were PAX8 inh HTS 114.
For Cc1ccc(S(=O)(=O)N(C)C[C@@H]2OCCCC[C@@H](C)Oc3ccc(NC(=O)CCC(F)(F)F)cc3C(=O)N([C@H](C)CO)C[C@H]2C)cc1 the results were PAX8 inh HTS inactive.
`COc1ccc(-c2oc3ncnc(NCCCN4CCOCC4)c3c2-c2ccc(OC)cc2)cc1` gave Shn3 3UTR inh inactive, Peg3 prom inh 64, MITF TRPM1 inh inactive, HIF-2a inh inactive and EBV LMP1 NFkB inactive.
`Cc1ccccc1S(=O)(=O)N[C@@H]1CC[C@H](CCn2cc(-c3ccccc3)nn2)O[C@H]1CO` gave PAX8 inh HTS inactive.
Screening COc1ccc2cc3c(N)nn(C(=O)c4cccc([N+](=O)[O-])c4)c3nc2c1 returned Shn3 3UTR inh inactive, Peg3 prom inh inactive, MITF TRPM1 inh inactive, HIF-2a inh inactive, EBV LMP1 NFkB 46 and PAX8 inh HTS inactive.
Screening CC(=O)c1cccc(NC(=O)C2CC(=O)N(c3ccc4c(c3)OCCO4)C2)c1 (centres undefined) returned Shn3 3UTR inh inactive, Peg3 prom inh inactive, MITF TRPM1 inh inactive, HIF-2a inh inactive, EBV LMP1 NFkB inactive and PAX8 inh HTS inactive.
For CO[C@@H]1CN(C)C(=O)c2ccc(NC(C)=O)cc2OC[C@H](C)N(C(=O)C2CCCCC2)C[C@@H]1C the results were PAX8 inh HTS inactive.
O=C1c2ccccc2C(=O)N1Nc1ccccc1 was read as Shn3 3UTR inh inactive, Peg3 prom inh inactive, MITF TRPM1 inh inactive, HIF-2a inh inactive and EBV LMP1 NFkB inactive.
